# Values joined by “and” are separate entries in the source; they are usually repeats but may differ in a detail not shown here. Equal entries are not always repeated. Records with an inconclusive call do not appear. A structure can be active in one record and inactive in another. A number with no mark means an inactive call. Active and inactive are the calls of the source. Calls follow the shape of the dose curve; as a rule, active = well fitted inhibition curve with a large enough effect; inconclusive = small, poorly fitted or top-dose-only effect; inactive = flat fitted curve, though single readings scatter.
# Key:
# HB3 = experiment: qHTS profiling for inhibitors of Plasmodium falciparum proliferation (AID 504749); conditions: P. falciparum in erythrocytes, SYBR Green DNA, 72 h; series mostly up to 28.7 µM
# Procedure, shortened: (§1)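 SYBR Green fluorescence (ex 485 nm, em 535 nm) reports parasite DNA after 72 h compound exposure of infected red cells at 0.3% parasitemia, 2.5% hematocrit; signal normalized to 0.29 uM artemisinin and vehicle wells.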
# ICS = experiment: as above; conditions: P. falciparum in erythrocytes, SYBR Green DNA, 72 h; series mostly up to 28.7 µM
# Procedure, shortened: as §1
# JCK = experiment: as above; conditions: P. falciparum in erythrocytes, SYBR Green DNA, 72 h; series mostly up to 28.7 µM
# Procedure, shortened: as §1
# N140 = experiment: as above; conditions: P. falciparum in erythrocytes, SYBR Green DNA, 72 h; series mostly up to 28.7 µM
# Procedure, shortened: as §1
# P93_24 = experiment: as above; conditions: P. falciparum in erythrocytes, SYBR Green DNA, 72 h; series mostly up to 28.7 µM
# Procedure, shortened: as §1
# P94_40 = experiment: as above; conditions: P. falciparum in erythrocytes, SYBR Green DNA, 72 h; series mostly up to 28.7 µM
# Procedure, shortened: as §1
# PAD = experiment: as above; conditions: P. falciparum in erythrocytes, SYBR Green DNA, 72 h; series mostly up to 28.7 µM
# Procedure, shortened: as §1
# PC15 = experiment: as above; conditions: P. falciparum in erythrocytes, SYBR Green DNA, 72 h; series mostly up to 28.7 µM
# Procedure, shortened: as §1
# PC26 = experiment: as above; conditions: P. falciparum in erythrocytes, SYBR Green DNA, 72 h; series mostly up to 28.7 µM
# Procedure, shortened: as §1
# PC49 = experiment: as above; conditions: P. falciparum in erythrocytes, SYBR Green DNA, 72 h; series mostly up to 28.7 µM
# Procedure, shortened: as §1
# SC27B = experiment: as above; conditions: P. falciparum in erythrocytes, SYBR Green DNA, 72 h; series mostly up to 28.7 µM
# Procedure, shortened: as §1
# TAB109 = experiment: as above; conditions: P. falciparum in erythrocytes, SYBR Green DNA, 72 h; series mostly up to 28.7 µM
# Procedure, shortened: as §1
# TAB113 = experiment: as above; conditions: P. falciparum in erythrocytes, SYBR Green DNA, 72 h; series mostly up to 28.7 µM
# Procedure, shortened: as §1
# TAB165 = experiment: as above; conditions: P. falciparum in erythrocytes, SYBR Green DNA, 72 h; series mostly up to 28.7 µM
# Procedure, shortened: as §1
# W2 = experiment: as above; conditions: P. falciparum in erythrocytes, SYBR Green DNA, 72 h; series mostly up to 28.7 µM
# Procedure, shortened: as §1
# CRL-7250 = normal cell line; experiment: Cytotoxic Profiling of Annotated Libraries Using Quantitative High-Throughput Screening (AID 1296008); conditions: Five cell lines viability, CellTiter-Glo ATP luminescence, 48-72 h; max response: active compounds read low; as to max response: % is scaled to controls: 0 for no effect and ±100 for the full control effect
# Procedure, shortened: (§2)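 Cells exposed to compounds for 48 or 72 hr at 37 degrees Celsius. Viability read as ATP-coupled luminescence with CellTiter-Glo after 10 min at room temperature.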
# HEK293 = experiment: as above; conditions: Five cell lines viability, CellTiter-Glo ATP luminescence, 48-72 h; max response: active compounds read low
# Procedure, shortened: as §2
# HaCat = experiment: as above; conditions: Five cell lines viability, CellTiter-Glo ATP luminescence, 48-72 h; max response: active compounds read low
# Procedure, shortened: as §2
# KB-3-1 = experiment: as above; conditions: Five cell lines viability, CellTiter-Glo ATP luminescence, 48-72 h; max response: active compounds read low
# Procedure, shortened: as §2
# NIH3T3 = experiment: as above; conditions: Five cell lines viability, CellTiter-Glo ATP luminescence, 48-72 h; max response: active compounds read low
# Procedure, shortened: as §2
# Also: nearly all actives have a fitted effect of over 60% in size.
# Potency is read from the fitted curve at half-maximal effect.
structure (smiles),measurement,setting,value
O=C(O)CNC(=O)c1ccccc1,Potency,HB3,inactive
same,Potency,ICS,inactive
same,Potency,JCK,inactive
same,Potency,N140,inactive
same,Potency,P93_24,inactive
same,Potency,P94_40,inactive
same,Potency,PAD,inactive
same,Potency,PC15,inactive
same,Potency,PC26,inactive
same,Potency,PC49,inactive
same,Potency,SC27B,inactive
same,Potency,TAB109,inactive
same,Potency,TAB113,inactive
same,Potency,TAB165,inactive
same,Potency,W2,inactive
same,max response,CRL-7250,2.85%
same,max response,HEK293,-10.7%
same,outcome,HaCat,inactive
same,max response,KB-3-1,-0.856%
same,outcome,NIH3T3,inactive
Cc1ccc(C(=O)C(C)CN2CCCCC2)cc1 (stereo not given),Potency,ICS,3.98 µM (active)
same,Potency,JCK,inactive
same,Potency,PC49,inactive
same,Potency,SC27B,inactive
same,Potency,W2,6.01 µM (active)
same,max response,CRL-7250,-2.76% and -2.03%
same,max response,HEK293,0.201%
same,outcome,HaCat,inactive; activator
same,max response,KB-3-1,7.56% and -13.6% and 2.39%
same,max response,NIH3T3,-4.42%
same,outcome,NIH3T3,inactive
Cc1cc2c(cc1CC(=O)c1sccc1S(=O)(=O)Nc1onc(C)c1Cl)OCO2,max response,CRL-7250,-5.35% and 2.32%
same,outcome,HEK293,inactive
same,max response,HaCat,-2.94%
same,outcome,HaCat,inactive
same,max response,KB-3-1,9.67%
same,max response,NIH3T3,0.409% and 4.42%
C[C@H](CCC(=O)O)[C@H]1CC[C@H]2[C@@H]3C(=O)C[C@@H]4CC(=O)CC[C@]4(C)[C@H]3CC(=O)[C@]12C,max response,CRL-7250,-5.31%
same,outcome,HEK293,inactive
same,outcome,HaCat,inactive
same,max response,KB-3-1,-9.72%
same,max response,NIH3T3,-5.45%
O=c1[nH]c(=O)n([C@H]2CCCO2)cc1F,max response,CRL-7250,4.85% and -6.48%
same,max response,HEK293,1.04%
same,outcome,HEK293,inactive
same,outcome,HaCat,inactive
same,max response,KB-3-1,8.54%
same,max response,NIH3T3,-5.35%
Cc1onc(-c2c(Cl)cccc2Cl)c1C(=O)N[C@@H]1C(=O)N2[C@@H]1SC(C)(C)[C@@H]2C(=O)O,max response,CRL-7250,-3.36% and -1.59%
same,max response,HEK293,-5.63%
same,outcome,HEK293,inactive
same,max response,HaCat,-4.29%
same,max response,KB-3-1,-7.64% and 7.08%
same,max response,NIH3T3,-14.9% and -2.17%
CCCCC(=O)O[C@]1(C(=O)CO)CC[C@H]2[C@@H]3CCC4=CC(=O)CC[C@]4(C)[C@H]3[C@@H](O)C[C@@]21C,outcome,CRL-7250,inactive
same,max response,HEK293,3.34%
same,outcome,HaCat,inactive
same,max response,KB-3-1,-2.52%
same,max response,NIH3T3,1.69%
O=C1OC2(c3ccc(O)cc3Oc3cc(O)ccc32)c2ccccc21,max response,CRL-7250,-1.47%
same,max response,HEK293,-1.16%
same,max response,HaCat,-26.2%
same,max response,KB-3-1,-10.5%
same,max response,NIH3T3,-4.38%
CCCCS(=O)(=O)N[C@@H](Cc1ccc(OCCCCC2CCNCC2)cc1)C(=O)O,max response,CRL-7250,-2.86% and 2.79%
same,max response,HEK293,-5.53% and -1.56%
same,max response,HaCat,-0.76%
same,outcome,HaCat,inactive
same,max response,KB-3-1,-7.62%
same,outcome,KB-3-1,inactive
same,max response,NIH3T3,-1.76%
same,outcome,NIH3T3,inactive
CC(=O)O[C@]1(C(C)=O)CC[C@H]2[C@@H]3C[C@H](C)C4=CC(=O)CC[C@]4(C)[C@H]3CC[C@@]21C,outcome,CRL-7250,inactive
same,Potency,HEK293,15 µM (active)
same,max response,HaCat,-32.7% and 2.19%
same,max response,KB-3-1,9.44%
same,outcome,KB-3-1,inactive
same,max response,NIH3T3,-18.3%
same,outcome,NIH3T3,inactive
C[C@]12C=CC(=O)C=C1[C@@H](F)C[C@@H]1[C@@H]2[C@@H](O)C[C@@]2(C)[C@H]1CC[C@]2(O)C(=O)CO,max response,CRL-7250,1.95%
same,max response,HEK293,-9.41%
same,max response,HaCat,-4.4%
same,max response,KB-3-1,8% and -2.32%
same,max response,NIH3T3,-3.51%
COC(=O)CCc1ccc(OCC(O)CNC(C)C)cc1 (stereo not given),max response,CRL-7250,-4.17% and 4.01%
same,max response,HEK293,1.57% and 1.48%
same,max response,HaCat,-0.177%
same,outcome,HaCat,inactive
same,max response,KB-3-1,4.51% and -9.53%
same,max response,NIH3T3,1.54% and 3.52%
Cc1ccc(Nc2c(F)cccc2Cl)c(CC(=O)O)c1,outcome,CRL-7250,inactive
same,max response,HEK293,2.42%
same,outcome,HaCat,inactive
same,max response,KB-3-1,-12.9% and 2.03%
same,max response,NIH3T3,2.46%
CCN(CCCCOC(=O)c1ccc(OC)c(OC)c1)C(C)Cc1ccc(OC)cc1 (stereo not given),outcome,CRL-7250,inactive
same,max response,HEK293,-15.6%
same,outcome,HaCat,inactive
same,max response,KB-3-1,-8.65%
same,max response,NIH3T3,-18.2%
CC1(C)OC[C@@H](COC(=O)CCc2ccc(OC[C@@H](O)CNCCNC(=O)N3CCOCC3)cc2)O1,outcome,CRL-7250,inactive
same,outcome,HEK293,inactive
same,max response,HaCat,3.95%
same,max response,KB-3-1,-12.4% and -13.1%
same,max response,NIH3T3,4.95%
CN1[C@@H]2CC[C@H]1CC(OC(=O)c1c[nH]c3ccccc13)C2 (stereo not given in full),max response,CRL-7250,-2.71%
same,outcome,CRL-7250,inactive
same,max response,HEK293,4.73%
same,outcome,HEK293,inactive
same,max response,HaCat,0.428%
same,outcome,HaCat,inactive
same,max response,KB-3-1,-8.86% and -5.38%
same,outcome,NIH3T3,inactive
CC(C)(C)NC(=O)[C@@H]1CN(Cc2cccnc2)CCN1C[C@@H](O)C[C@@H](Cc1ccccc1)C(=O)N[C@H]1c2ccccc2C[C@H]1O,max response,CRL-7250,-1.33% and -2.61%
same,max response,HEK293,3.56%
same,outcome,HEK293,inactive
same,max response,HaCat,-2.17%
same,outcome,HaCat,inactive
same,max response,KB-3-1,9.13%
same,max response,NIH3T3,1.79% and -2.96%
C[n+]1c2cc(N)ccc2cc2ccc(N)cc21 (tested in a mixture with another compound),Potency,CRL-7250,6.68 µM (active)
same,Potency,HEK293,3.35 µM (active)
CN(C)CC/C=C1/c2ccccc2COc2ccc(CC(=O)O)cc21,max response,CRL-7250,2.78%
same,max response,HEK293,1.17%
same,max response,HaCat,-4.81%
same,max response,KB-3-1,-7.2%
same,max response,NIH3T3,-1.64%
CCOC(=O)OC(C)OC1=C(C(=O)Nc2ccccn2)N(C)S(=O)(=O)c2ccccc21 (stereo not given),Potency,HB3,inactive
same,Potency,ICS,inactive
same,Potency,JCK,inactive
same,Potency,N140,inactive
same,Potency,P93_24,inactive
same,Potency,P94_40,inactive
same,Potency,PAD,inactive
same,Potency,PC15,inactive
same,Potency,PC26,inactive
same,Potency,PC49,inactive
same,Potency,SC27B,inactive
same,Potency,TAB109,inactive
same,Potency,TAB113,inactive
same,Potency,TAB165,inactive
same,outcome,CRL-7250,inactive
same,outcome,HEK293,inactive
same,outcome,HaCat,inactive
same,max response,KB-3-1,2.11%
same,max response,NIH3T3,3.47%
Oc1cc(O)c2c(c1)O[C@H](c1ccc(O)c(O)c1)[C@H](O)C2,max response,CRL-7250,-5.79%
same,outcome,HEK293,inactive
same,max response,HaCat,4.8%
same,max response,KB-3-1,-0.959%
same,max response,NIH3T3,-0.255%
COc1cccc2c1C(=O)c1c(O)c3c(c(O)c1C2=O)C[C@@](O)(C(=O)CO)C[C@@H]3O[C@H]1C[C@H](N)[C@H](O)[C@H](C)O1,Potency,CRL-7250,1.33 µM (active)
same,Potency,HEK293,0.266 µM (active)
same,Potency,HaCat,0.944 µM (active)
same,max response,KB-3-1,-13.1%
same,Potency,NIH3T3,0.15 µM (active)
CC(=O)N(O)CCCCCNC(=O)CCC(=O)N(O)CCCCCNC(=O)CCC(=O)N(O)CCCCCN,Potency,HB3,inactive
same,Potency,ICS,inactive
same,Potency,JCK,10 µM (active)
same,Potency,N140,inactive
same,Potency,P93_24,inactive
same,Potency,P94_40,inactive
same,Potency,PAD,inactive
same,Potency,PC15,inactive
same,Potency,PC26,inactive
same,Potency,SC27B,inactive
same,Potency,TAB109,inactive
same,Potency,TAB113,inactive
same,Potency,TAB165,inactive
same,Potency,W2,inactive
same,Potency,CRL-7250,2.99 µM (active)
same,Potency,HEK293,52.4 nM (active) and 9.44 µM (active)
same,Potency,HaCat,1.32 µM (active)
same,max response,HaCat,-20.9%
same,max response,KB-3-1,1.85%
